# In ChEMBL document CHEMBL3988442, “University of Dundee, Small-Polar-MMV Screening Library” (2021):
# Out of some 69,000 compounds screened, about 1,000 (1.4%) showed an effect of 50% or more. The full list was thinned out, with strong results kept by preference.
# System: Leishmania donovani
# Assay: Leishmania intramacrophage assay
# Assay type: functional, organism-based
# Parameters: scale not given: in the data most compounds retested in dose-response had high values
smiles,measurement,setting,value
CCC1=N[C@@]2(CC[C@@H]3CN(Cc4ccccc4C)C[C@@H]32)C(=O)N1C.O=C(O)C(F)(F)F,Percent Effect,"30.3 µM, […]",57.66%
CCC1=N[C@@]2(CC[C@@H]3CN(Cc4ccc(C)cc4)C[C@@H]32)C(=O)N1C.O=C(O)C(F)(F)F,Percent Effect,"30.3 µM, […]",15.86%
CCC1=N[C@@]2(CC[C@@H]3CN(Cc4ccccc4C)C[C@@H]32)C(=O)N1.O=C(O)C(F)(F)F,Percent Effect,"30.3 µM, […]",9.963%
CCc1ccc(C2COCCN2C(=O)Nc2ccc(C(N)=O)c(Cl)c2)o1 (stereo not drawn),Percent Effect,"30.3 µM, […]",-7.006%
CC1=C(C(=O)N2CCCC(Cn3cc(CO)nn3)C2)OCCO1 (stereo not drawn),Percent Effect,"30.3 µM, […]",-4.102%
Cc1ccccc1-n1cnc(Cl)c1CO,Percent Effect,"30.3 µM, […]",0.1894%
NS(=O)(=O)c1cccnc1Nc1cccc(Cl)c1Cl,Percent Effect,"30.3 µM, […]",7.348%
NS(=O)(=O)c1cccnc1Nc1c(Cl)cccc1Cl,Percent Effect,"30.3 µM, […]",68.36%
NS(=O)(=O)c1cccnc1NCc1ccco1,Percent Effect,"30.3 µM, […]",37.64%
CC1Cc2ccccc2N1C(=O)Cn1nc(-c2cccs2)ccc1=O (stereo not drawn),Percent Effect,"30.3 µM, […]",31.43%
O=C1CC(c2ccc(C(=O)O)cc2)c2ncn(-c3ccccc3F)c2N1 (stereo not drawn),Percent Effect,"30.3 µM, […]",26.03%
CC(=O)Nc1nc(C(=O)NCc2ccc(N3CCCCCC3)nc2)cs1,Percent Effect,"30 µM, 30.03 µM",27.71%
CC(=O)Nc1nc(C(=O)NCc2ccc(N3CCCC3)nc2)cs1,Percent Effect,30 µM,7.198%
CC(=O)Nc1nc(C(=O)Nc2ccc(N3CCCCC3)nc2)cs1,Percent Effect,"30 µM, 30.03 µM",56.06%
Cc1cn2c(n1)CCC(NC(=O)CCC(F)(F)F)C2 (stereo not drawn),Percent Effect,"30 µM, 30.03 µM",-20.9%
COc1ccc(N2CCN(Cc3nc(CSC)no3)C(C)C2=O)cc1 (stereo not drawn),Percent Effect,"30.3 µM, […]",-39.19%
CCc1nnc(CN2CCN(c3cccc(OC)c3)C(=O)C2)o1,Percent Effect,"30.3 µM, […]",85%
COCCc1noc(CN2CCN(c3ccc(OC)cc3)C(=O)C2C)n1 (stereo not drawn),Percent Effect,"30.3 µM, […]",6.497%
COc1ccc(N2CCN(Cc3nc(CSC)no3)CC2=O)cc1,Percent Effect,"30.3 µM, […]",62.54%
COc1cc(CN2CCN(c3cccc(OC)c3)C(=O)C2)cc(OC)c1,Percent Effect,"30 µM, 30.03 µM",-0.5901%
CCc1ccc(CN2CCN(c3cccc(OC)c3)C(=O)C2)nc1,Percent Effect,"30.3 µM, […]",11.49%
O=C(Nc1ccccc1F)C1=NN(c2ccccc2)C(=O)CN1,Percent Effect,30 µM,-15.12%
Cc1cc(NCCc2c(C)n[nH]c2C)nc(-c2cccnc2)n1,Percent Effect,"30.3 µM, […]",4.777%
Cn1ccnc1CN(Cc1ccccn1)Cc1ccccc1Cl.O=C(O)CC(O)(CC(=O)O)C(=O)O,Percent Effect,"30.3 µM, […]",10.71%
O=C(Nc1ccc(Cl)cn1)c1cncc(C2CCNCC2)n1,Percent Effect,"30.3 µM, […]",-16.97%
COc1ccccc1C(=O)N1CCN(CCc2scnc2C)CC1,Percent Effect,"30.3 µM, […]",5.837%
CCS(=O)(=O)NCC(=O)Nc1cc(CC(C)(C)C)n[nH]1,Percent Effect,"30.3 µM, […]",-13.95%
Cc1cnn(C2CN(CCOc3cccc(C#N)c3)C2)c1,Percent Effect,"30.3 µM, […]",0.4339%
COc1ccc(C2CCCN2c2nnc(C)s2)c(OC)c1 (stereo not drawn),Percent Effect,"30.3 µM, […]",1.461%
COc1ccc(C2CCCN2c2cnccn2)c(OC)c1 (stereo not drawn),Percent Effect,"30.3 µM, […]",20.05%
COc1ccc(C2CCCN2c2ccnc(C)c2Cl)c(OC)c1 (stereo not drawn),Percent Effect,"30.3 µM, […]",54.95%
COc1ccc(C(=O)NCCCn2ccnc2)c(OC)n1,Percent Effect,"30 µM, 30.03 µM",10.91%
CCOc1ccc(CNCCCn2ccnc2)cc1OC,Percent Effect,"30.3 µM, […]",3.86%
CCOc1ccc(NC(=O)N2CCC(n3cncn3)CC2)cc1Cl,Percent Effect,"30.3 µM, […]",-3.205%
CCOc1ccc(CNCCCn2ccnc2)cc1Cl.Cl.Cl,Percent Effect,"30.3 µM, […]",68.16%
CCOc1ccc(CNCCCn2ccnc2)cc1Br,Percent Effect,"30 µM, 30.03 µM",80.37%
CCOc1cc(CNCCCn2ccnc2)cc(Cl)c1OC,Percent Effect,"30.3 µM, […]",37.96%
COCCCn1ccc(NC(=O)NCCCn2ccnc2)n1,Percent Effect,"30.3 µM, […]",2.018%
CCOc1cc(CNCCCn2ccnc2)cc(Cl)c1OCC,Percent Effect,"30.3 µM, […]",81.44%
COc1cc(CNCCn2ccnc2)cc2c1OCO2.Cl,Percent Effect,"30.3 µM, […]",27.41%
CN(C)C(=O)COCc1nn(C)c2c1CCN(Cc1ccco1)C2.O=C(O)C(F)(F)F,Percent Effect,"30.3 µM, […]",23.44%
O=C(NCC(F)F)c1ccc(S(=O)(=O)N2CCCC(O)C2)cc1 (stereo not drawn),Percent Effect,"30.3 µM, […]",15.51%
CN(C)Cc1ccc(C(=O)N2CCCC(n3cccn3)C2)cc1 (stereo not drawn),Percent Effect,"30.3 µM, […]",-1.565%
Cc1nn(C)c(N(C)C)c1CNC1CCc2c(Cl)cccc21.Cl (stereo not drawn),Percent Effect,30 µM,34.54%
O=C([C@@H](O)Cc1ccccc1)N1CCCn2cncc2C1,Percent Effect,"30.3 µM, […]",13.9%
Cn1ccc(C(=O)Nc2nc(-c3ccc4c(c3)CCO4)cs2)cc1=O,Percent Effect,"30.3 µM, […]",32.33%
O=C(O)C(F)(F)F.O=C(c1cc(C2CC2)on1)N1C[C@@H]2COC[C@]2(COc2cccnc2)C1,Percent Effect,"30.3 µM, […]",50.64%
O=C(O)C(F)(F)F.O=C(c1ccc(F)cc1)N1C[C@@H]2COC[C@]2(COc2cccnc2)C1,Percent Effect,"30.3 µM, […]",16.14%
